RE007 growth inh: less growth of the S. pombe RE007 Vpr strain; S. pombe RE007 Vpr strain, BacTiter-Glo ATP luminescence, 24 h; Potency, µM (series often up to 92.2 µM), inactives show top-dose activity change, negative = less growth, usual class: inhibitors; 360,000 compounds, 0.21% hits; active means well fitted falling curve with a large enough effect; inconclusive means small, poorly fitted or top-dose-only effect; inactive means no such curve, though single readings can be large or run the other way; further: on the % scale 0 is the no-effect control and ±100 the full control effect; nearly all actives have a fitted effect of over 50% in size
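Fission yeast RE007 carrying one integrated HIV-1 vpr copy, seeded at OD 0.01 in PMG+AL medium with 23 nL pinned compound. Grown 24 h at 30 degrees; viability read by BacTiter-Glo luminescence after 5 min.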
Pf growth 48h: inhibits P. falciparum growth in the first generation, 48 h | P. falciparum luciferase growth in erythrocytes, 48 h | Potency, µM (series often up to 28.7 µM), inactives show top-dose activity change, negative = inhibition, actives largely listed as inhibitors | 310,000 compounds, 5.9% hits; active means well fitted inhibition curve with a large enough effect; inconclusive means small, poorly fitted or top-dose-only effect, or another doubt; inactive means no such curve, though single readings can be large or run the other way; further: on the % scale 0 is the no-effect control and ±100 the full control effect
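Firefly luciferase activity from engineered P. falciparum reports growth; inhibitors lower the luminescent signal. Cultures contained 2% hematocrit erythrocytes at 0.1% final parasitemia.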
Pf growth 96h: P. falciparum growth inhibition at 96 hour, primary screen for plastid delayed-death inhibitors. Potency, µM (top dose mostly 28.7 µM), for the others: at the highest dose activity change, negative = inhibition, usual class: inhibitors. P. falciparum luciferase reporter growth, 96 h. 320,000 compounds, 6.9% hits. AID 504834; active means well fitted inhibition curve with a large enough effect; inconclusive means small, poorly fitted or top-dose-only effect, or another doubt; inactive means no such curve, though single readings can be large or run the other way; further: on the % scale 0 is the no-effect control and ±100 the full control effect
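Cell-based qHTS: luciferase-tagged P. falciparum in erythrocytes (2% hematocrit, 0.05% parasitemia final) incubated with compounds for 96 hours, 37 C, 5% CO2; luciferase detection reagent then added and luminescence measured.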
NS1 inh: blocks influenza NS1 protein function; Potency, µM (highest dose often 46.1 µM), for the others: at the top dose activity, positive = more growth; 270,000 compounds, 0.4% hits; further: actives are rising curves; nearly all actives have a fitted effect of over 50% in size
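Compounds were scored for reversing the slow growth caused by influenza A NS1 in S. cerevisiae, measured by optical density at 600 nm. Assay medium contained 2% galactose at pH 6.0; NS1-free yeast of the same strain were the positive control.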
SARS PLpro yeast: blocks SARS-CoV papain-like protease in a yeast assay | S. cerevisiae expressing SARS-CoV PLpro, growth rescue | Potency, µM (titrated, usually from 32.9 µM), without a hit: at the top dose activity, positive = growth rescue, usual class: activators | 330,000 compounds, 0.19% hits | AID 485353; further: 0% is about no effect; nearly all actives have a fitted effect of over 55% in size
The depositor's hits bear a star; ? = inconclusive; . = not tested or not shown; [ ] = remark or other dose. Shown are actives, neighbours in structure and some others; about 9.5% of the full set was active somewhere. Unless noted, the call rests on the fitted dose curve. Potency means the concentration at half of the fitted maximal effect.

SMILES	RE007 growth inh	Pf growth 48h	Pf growth 96h	NS1 inh	SARS PLpro yeast
COc1cccc(-n2c(N)c(C(=O)Nc3c(C)n(C)n(-c4ccccc4)c3=O)c3nc4ccccc4nc32)c1	8%	?	-23%	6%	0%
CCc1cccc(OCC2Cn3c(nc4c3c(=O)n(C)c(=O)n4C)O2)c1 (stereo unspecified)	-7%	16%	?	12%	5%
CCOc1ccc(CNC(=O)CCCc2cn(C)c3ccccc23)cc1	-4%	3.7µM*	4%	-38%	-2%
CC(C)Cc1nc2sc3c(=O)n(N)cnc3c2c2c1COC(C)(C)C2	14%	-5%	-3%	6%	3%
COc1ccc(CCN(C)Cc2ccc(F)cc2F)cc1OC	11%	.	28%	4%	3%
O=C(c1ccc(F)cc1)N1CCCC(C(=O)N2CCc3ccccc3C2)C1 (stereo unspecified)	5%	9%	-2%	-3%	-1%
CC1(C)NC(=O)N(CC(O)COc2ccccc2C(=O)Nc2ccccc2)C1=O (stereo unspecified)	8%[3.69 µM]	-10%	13µM*	-2%	3%
O=c1[nH]cc(C(F)(F)F)cc1NS(=O)(=O)c1ccccc1[N+](=O)[O-]	3%	?	-14%	.	-1%
O=C(CS(=O)(=O)Cc1ccccc1)c1ccccc1	-12%	.	.	.	.
CCCCN(CC)CCNC(=O)C1c2cc(OC)c(OC)cc2C(=O)N2CCc3ccccc3C12 (stereo unspecified)	1%	?	10µM*	4%	3%
C=CCN1C(=O)C2(NNc3ccccc3O2)c2ccccc21 (stereo unspecified)	-22%	.	12µM*	-48%	-13%
COCCC(=O)N1CCC(Oc2ccc(C(=O)N3CCCCC3CCO)cc2)CC1 (stereo unspecified)	-4%	-21%	4.7µM*	12%	-6%
CCOC(=O)C1=CN(Cc2cccc(F)c2)S(=O)(=O)N(CC)C1c1ccc(C(F)(F)F)cc1 (stereo unspecified)	-6%	.	.	.	-6%
CN(C)CCCCCCCCCCC(=O)/C=N/O	8%	.	.	.	.
CCOCCCNC(=O)c1cn(C)c(=O)c2cc(OC)c(OC)cc12	3%	15%	?	4%	0%
O[C@@H]1CN(Cc2ccc(-n3cccn3)cc2)CC[C@H]1N1CCN(c2ccccc2F)CC1	-14%	?	10µM*	-13%	2%
C#CCN(C)CC/C=C1\c2ccccc2CSc2ccccc21	-15%	13µM*	?	-11%[9.22 µM]	-14%
O=C(c1ccc(C(F)(F)F)cc1)N1CCC(=O)N(C(COCc2ccc(Cl)cc2)Cc2ccccc2)CC1 (stereo unspecified)	-19%	?	?	25%	-15%
Cc1ccc(NC(=O)COc2coc(CN3c4ccccc4CC3C)cc2=O)c(C)c1 (stereo unspecified)	4%	?	?	.	1%
Cc1c(Br)c([N+](=O)[O-])nn1CC(=O)Nc1c(C)n(C)n(-c2ccccc2)c1=O	14%	17%	2.9µM*	-4%	6%
CCN(CC)S(=O)(=O)c1ccc(N2CCCC2)c(NC(=O)C2=COCCO2)c1	5%	15%	-20%	.	-1%
c1ccc(-c2nnc3sc(CN4CCc5ccccc54)cn23)cc1	3%	10µM*	?	-127%	-62%
CCCc1cc(=O)oc2cc(C)cc(OCC(=O)NCc3ccccn3)c12	-1%	?	2.6µM*	-4%	1%
COc1ccc(NC(=O)N2CCC(c3nc(-c4cccs4)no3)CC2)cc1	1%	11%	0.52µM*	-57%	-19%
CCCN(CCC)S(=O)(=O)c1ccc(NC(=O)COc2ccccc2)cc1	4%	.	9.3µM*	-50%	-8%
SMILES	RE007 growth inh	Pf growth 48h	Pf growth 96h	NS1 inh	SARS PLpro yeast
CCOC(=O)C1CCN(C(=O)COC(=O)c2ccc([N+](=O)[O-])o2)CC1	-28%	?	12µM*	.	0%
O=C(Nc1nc(-c2ccccn2)cs1)c1ccc(Cl)s1	-2%	.	0.37µM*	-159%	?
CCOC(=O)c1cc(-c2ccccc2)sc1NC(=S)Nc1cc(C)ccn1	4%	?	13µM*	2%	-6%
Cc1ccc(S(=O)(=O)NCCCNS(=O)(=O)c2ccccc2)cc1	12%	42%	20%	10%	-7%
COc1cc(/C=C/C(=O)OCC(=O)Nc2c(C)n(C)n(-c3ccccc3)c2=O)cc(OC)c1OC	-15%	?	10µM*	.	9%
C#CCOCCOCCOCCNc1nc(N2CCN(C(=O)C(Cc3cc4ccccc4[nH]3)n3cc(C(N)Cc4ccc(O)cc4)nn3)CC2)nc(N2CCN(C(=O)C(CCC(=O)O)n3cc(C(N)C(C)CC)nn3)CC2)n1 (stereo unspecified)	-4%	?	?	.	2%
CC(C)Nc1nc(NCCN2CCCC2)c2sc(-c3ccccc3)cc2n1	-17%[18.4 µM]	.	.	.	.
CC(C)(C)SCCNC(=O)/C=C/c1ccccc1	14%	?	10µM*	1%	-1%
CCC(CO)Oc1cc(NCc2ccc(OC)cc2)c2ncn(C(C)C)c2c1 (stereo unspecified)	9%	15µM*	?	.	-17%
CCC(=O)Nc1cccc(C2=NOC3(C2)C[C@@H](C(N)=O)N(C(=O)c2ccccc2C(=O)c2ccccc2)C3)c1 (stereo partly specified)	10%	?	?	-5%	2%
Cn1c(SCC(=O)N2CCCCC2)nc2cccnc21	7%	30%	13µM*	-10%	0%
O=C(CCCn1c(SCC(=O)c2ccc(F)cc2)nc2ccccc2c1=O)NCc1ccccc1	6%[3.69 µM]	.	10µM*	16%	5%
CC(C)(C)OC(=O)N1CCC(C(=O)N2CCCCCC2)CC1	19%	1%	12µM*	-8%	5%
Cc1onc(C(=O)N2CCN(Cc3ccccc3)CC2)c1[N+](=O)[O-]	8%	-16%	15µM*	5%	5%
COc1cc(CNc2ncnc3c2ncn3[C@H]2CN(Cc3ccncc3)C[C@@H](CO)O2)cc(OC)c1OC	-7%	.	.	.	.
CCOC(=O)C1CCN(C(=O)CN(c2ccc(OC)cc2)S(=O)(=O)c2c(C)noc2C)CC1	-3%	.	43%	-5%	-5%
CCOc1ccccc1/C=C/c1onc(C)c1S(=O)(=O)N1CCC(C(=O)N2CCCCCC2)CC1	3%	7.4µM*	?	28%	5%
CC(/C=C/c1ccccc1)=N\NC(=S)NC(C)C	4%	-23%	4.7µM*	16%	-2%
Cc1[nH]c2ccc(F)cc2c(=O)c1SC(F)(F)C(F)F	-5%	13µM*	-15%	-7%	-1%
c1nc(NCC2(N3CCOCC3)CCCCC2)c2ccsc2n1	-11%	?	?	-1%	-4%
COc1cnn(Cc2ccccc2)c(=O)c1SCc1ccccc1	5%	1%	-19%	-11%	7%
O=C(NCc1ccccc1)C1(CC2CC(c3ccccc3)=NO2)CCNCC1 (stereo unspecified)	8%	12µM*	?	.	-2%
CCn1cc(CCCC(=O)NCc2ccc(OC)cc2)c2ccccc21	17%	2.3µM*	5%	-7%	-2%

Screening results deposited in PubChem BioAssay by National Center for Advancing Translational Sciences (NCATS).
